Legend:
Experiment in all cases: PBM binding z-score (relative to random genomic background probes); higher = stronger binding; sequences stand for … in GC…GCGATTGACAGCGTAGAATGAAGG
[1] = tested on: FXR:RXRa (NR concentration 270 nM, RXRa partner concentration 90 nM)
How it was run: (§1)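 Regression normalization was applied to scanned fluorescence from custom Agilent 4×180K protein-binding microarrays. Before scanning, arrays were incubated 1 h with ligand-free nuclear receptor dimers, and binding was detected with antibodies against each partner (one per run). Binding z-scores use the random background probes as reference.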

[2] = tested on: LXRa:RXRa (NR concentration 270 nM, RXRa partner concentration 90 nM)
How it was run: as §1

[3] = tested on: LXRa homodimer (NR concentration 270 nM)
How it was run: as §1

[4] = tested on: LXRb:RXRa (NR concentration 270 nM, RXRa partner concentration 90 nM)
How it was run: as §1

[5] = tested on: LXRb homodimer (NR concentration 270 nM)
How it was run: as §1

[6] = tested on: PPARa:RXRa (NR concentration 270 nM, RXRa partner concentration 90 nM)
How it was run: as §1

[7] = tested on: PPARg:RXRa (NR concentration 180 nM, RXRa partner concentration 90 nM)
How it was run: as §1

[8] = tested on: PPARg:RXRa 270nM:90nM, anti-RXR (NR concentration 270 nM, RXRa partner concentration 90 nM)
How it was run: as §1

[9] = tested on: PPARg:RXRa 30nM:10nM, anti-RXR (NR concentration 30 nM, RXRa partner concentration 10 nM)
How it was run: as §1

[10] = tested on: PPARg:RXRa 90nM:30nM, anti-RXR (NR concentration 90 nM, RXRa partner concentration 30 nM)
How it was run: as §1

[11] = tested on: PPARg:RXRa DBDmut IVT, anti-RXR (DBD mutation: RXRa K156A/R161A, NR concentration 270 nM, RXRa partner concentration 90 nM)
How it was run: as §1

[12] = tested on: PPARg:RXRa IVT, anti-PPARg (NR concentration 270 nM, RXRa partner concentration 90 nM)
How it was run: as §1

[13] = tested on: PPARg DBDmut:RXRa IVT, anti-PPARg (DBD mutation: PPARg1 K132A/R137A, NR concentration 270 nM, RXRa partner concentration 90 nM)
How it was run: as §1

[14] = tested on: PPARg DBDmut IVT, anti-PPARg (DBD mutation: PPARg1 K132A/R137A, NR concentration 270 nM)
How it was run: as §1

[15] = tested on: PPARg homodimer (NR concentration 180 nM)
How it was run: as §1

[16] = tested on: PXR:RXRa (NR concentration 270 nM, RXRa partner concentration 90 nM)
How it was run: as §1

[17] = tested on: PXR homodimer (NR concentration 270 nM)
How it was run: as §1

[18] = tested on: RARa:RXR (NR concentration 270 nM, RXRa partner concentration 90 nM)
How it was run: as §1

[19] = tested on: RARa homodimer (NR concentration 270 nM)
How it was run: as §1

[20] = tested on: RARb:RXRa (NR concentration 270 nM, RXRa partner concentration 90 nM)
How it was run: as §1

Row | Sequence | PBM binding z-score [1] | PBM binding z-score [2] | PBM binding z-score [3] | PBM binding z-score [4] | PBM binding z-score [5] | PBM binding z-score [6] | PBM binding z-score [7] | PBM binding z-score [8] | PBM binding z-score [9] | PBM binding z-score [10] | PBM binding z-score [11] | PBM binding z-score [12] | PBM binding z-score [13] | PBM binding z-score [14] | PBM binding z-score [15] | PBM binding z-score [16] | PBM binding z-score [17] | PBM binding z-score [18] | PBM binding z-score [19] | PBM binding z-score [20]
1 | CAAACTAGGTCACCGGAAGCTCAAAGTCCGCATG | 4.54 | 2.93 | 0.559 | 2.24 | 0.297 | 5.45 | 9.51 | 7.22 | 5.15 | 7.39 | 8.73 | 9.13 | 6.78 | 2.89 | 2.58 | 1.9 | 0.365 | 3.19 | 1.19 | 4.38
2 | CGTCCAAGGTCAGCAGGTCAATGAAAGCGACGTG | 6.32 | 4.32 | 0.919 | 3.56 | -0.0922 | 5.37 | 5.19 | 5.03 | 1.33 | 3.38 | 3.22 | 3.95 | -0.262 | -0.753 | 2.98 | 4.21 | 0.593 | 5.49 | 0.0185 | 5.24
3 | CAAACTGGGTCACAGAGGTCAAAGTCCGTGCGTA | 6.46 | 6.47 | 6.04 | 5.99 | 1.68 | 6.5 | 9.86 | 7.93 | 6.54 | 8.19 | 7.82 | 8.76 | 4.79 | 4.1 | 3.96 | 6.74 | 9 | 7.06 | 0.622 | 5.21
4 | CGAACTAGCTCATTGACAGGACAGTGAATAGTAA | -0.457 | -0.373 | 0.0523 | -0.29 | -0.335 | -0.257 | 0.0799 | -0.461 | -0.245 | -0.396 | -0.0116 | -0.052 | 0.48 | 0.24 | -0.35 | -0.133 | 0.129 | 0.164 | 0.183 | -0.386
5 | GCTAGTTGGTCAGTAAAAGGTCACACTCCGGTCG | 3.15 | 4.29 | 4.97 | 3.76 | 0.637 | 4.19 | 2.49 | 4.24 | 1.86 | 3.7 | 1.66 | 2.87 | -0.175 | 0.207 | 3.12 | 4.77 | 0.877 | 5.45 | 1.9 | 4.3
6 | TCTATTAGTTGATTAGGGCAACCGTAACAGCGGA | 0.375 | 0.299 | 0.215 | 0.508 | 0.657 | 1.05 | 0.178 | 2.01 | 3.91 | 2.77 | 2.24 | 1.65 | 0.987 | 1.87 | 0.942 | 0.413 | 0.434 | 0.681 | 1.18 | 0.877
7 | CGAACTAGGTCATTGCCAGGACAGTGAATAGTAA | 3.98 | 2.75 | 0.491 | 1.6 | -0.019 | 4.39 | 6.96 | 6.06 | 3.25 | 5.51 | 8.25 | 7.95 | 1.34 | 0.503 | 1.04 | 1.4 | 0.261 | 1.87 | 0.423 | 3.44
8 | ATCTCTAGGTAAAGTTTAGTGAAAGATCGATAGA | 0.0185 | 0.132 | -0.104 | 0.124 | 0.703 | 0.485 | 0.873 | 1.36 | 0.722 | 1.25 | 2.35 | 1.77 | 1.78 | 1.51 | 0.509 | 0.187 | 0.339 | -0.0938 | 1.15 | 0.584
9 | TTACCACGGTGAAAGGTCGTTGATGCACGCCTTG | 1.82 | 1.94 | 0.347 | 1.79 | -0.318 | 4.03 | 6.35 | 6.53 | 5.02 | 6.87 | 0.591 | 3.21 | 0.23 | 0.773 | 1.78 | 2.43 | 0.446 | 2.56 | 0.421 | 1.94
10 | GATACAGGGTTAAGGCCAGAGTACGCGTATTGAT | 1.24 | 0.758 | -0.124 | 0.741 | -0.621 | 2.23 | 1.45 | 1.5 | 0.167 | 0.884 | 0.369 | 1.16 | 0.272 | -0.564 | 0.996 | 0.615 | 0.108 | 1.28 | 0.426 | 1.7
11 | CCTACTGGGCCATCAGGTCACTGATATCAACGTT | 1.21 | 0.856 | 0.277 | 1.45 | -0.523 | 2.54 | 3.22 | 3.98 | 1.37 | 3.37 | 4.97 | 5.45 | -0.0281 | -0.141 | 0.904 | 1.44 | 0.0492 | 1.94 | -0.142 | 2.33
12 | CTCGAATGGTCGTGCTCAGGTGAGTATACCAAAC | -0.179 | -0.419 | -0.51 | -0.227 | -0.231 | -0.0651 | -0.329 | -0.395 | -0.488 | -0.372 | -0.307 | 0.137 | -1.36 | 0.0362 | -1 | -0.335 | -0.382 | 0.107 | 0.169 | 0.0892
13 | CCTAGTTGGTCAGGACGTCACACACCGGATATGA | -0.0966 | 0.0885 | 0.373 | -0.0236 | 0.306 | -0.286 | 0.962 | 0.0606 | -0.177 | 0.147 | 0.48 | 0.458 | 0.41 | 0.0179 | 0.77 | -0.123 | 0.484 | -0.000234 | 1.44 | 0.721
14 | GCTAGCAGGCCATTTGGGTCCCTCAATGACGGGC | -0.228 | -0.686 | -0.879 | -1.21 | -1.22 | -0.512 | -0.133 | -0.261 | -0.743 | -0.708 | -0.0266 | -0.343 | -1.53 | -1.41 | -1.41 | -0.687 | -1.15 | -0.731 | -1.25 | -0.116
15 | AATACAGGGTCACTAGGCTAGAGTAGGTACGAAT | 6.21 | 5.05 | 0.889 | 3.9 | 0.775 | 5.9 | 7.63 | 6.19 | 2.53 | 5.09 | 3.32 | 5.41 | 1.74 | 1.68 | 2.15 | 2.96 | 0.638 | 3.99 | 1.21 | 4.28
16 | TAGACTAGGTCATTCAGGGGCCAGTATAGAAAGC | 4.16 | 3.02 | 0.5 | 2.45 | 1.5 | 3.77 | 5.02 | 4.54 | 2.12 | 3.67 | 6.24 | 6.36 | 3.24 | 2 | 2.65 | 2.21 | 0.176 | 3.32 | 0.508 | 3.64
17 | TCTTGTAGATCAATAGACGTTAAGAAAGTGCGCT | 0.594 | 0.28 | -0.214 | 0.165 | 0.106 | 0.212 | -0.0755 | 1.51 | 2.76 | 2.26 | 1.93 | 0.361 | 0.093 | 1.4 | -0.0841 | 0.0599 | -0.0185 | 0.0974 | 0.424 | -0.173
18 | CGTCCTAGGTCAGAGAGGTCAGTGAATGCCGAGT | 3.96 | 3.93 | 2.32 | 3.09 | -0.0595 | 3.75 | 2.04 | 3.12 | 0.277 | 1.95 | 2.86 | 3.03 | -0.901 | -1.15 | 5.14 | 4.85 | 8.52 | 4.68 | 2.45 | 4.4

Reference: the supplement of paper PMC6555819
